Assay results from publication PMC5700166.

Key:
[1] = target: T1, GST-Nv-NF-kB (Ser allele) (Nematostella vectensis, UniProt A7UNT2 2-411); assay: protein-binding microarray (PBM); PBM: ~300 nM protein, 6 mM HEPES pH 7.8, 80 mM KCl, 0.5 mM EDTA, 0.5 mM EGTA, 6% glycerol, 35 ng/ul poly-dIdC, 1% milk, 1 h, room temperature; Ap Aiptasia and Nv Nematostella (sea anemones) / Co Capsaspora / Aq Amphimedon (sponge) / Dm Drosophila / Hu human; RHD is the Rel homology domain; high values mean tight binding; conditions: dsDNA, one strand shown
T1 sequence: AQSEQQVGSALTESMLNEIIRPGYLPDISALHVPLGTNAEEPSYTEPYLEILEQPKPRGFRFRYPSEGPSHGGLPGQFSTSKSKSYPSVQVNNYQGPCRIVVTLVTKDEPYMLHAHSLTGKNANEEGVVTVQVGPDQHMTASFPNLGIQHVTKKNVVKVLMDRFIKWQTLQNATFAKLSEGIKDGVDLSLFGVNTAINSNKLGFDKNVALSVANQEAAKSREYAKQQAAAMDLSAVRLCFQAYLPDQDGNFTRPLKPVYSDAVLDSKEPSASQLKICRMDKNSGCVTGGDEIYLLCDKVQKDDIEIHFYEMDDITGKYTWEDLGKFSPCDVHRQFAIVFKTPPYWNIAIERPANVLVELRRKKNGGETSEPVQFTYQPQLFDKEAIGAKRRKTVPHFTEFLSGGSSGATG

GST-Hu-p50 = GST-Hu-p50 (Homo sapiens, UniProt P19838 7-356); assay: as above; conditions: dsDNA, one strand shown
GST-Hu-p50, sequence (P19838 7-356): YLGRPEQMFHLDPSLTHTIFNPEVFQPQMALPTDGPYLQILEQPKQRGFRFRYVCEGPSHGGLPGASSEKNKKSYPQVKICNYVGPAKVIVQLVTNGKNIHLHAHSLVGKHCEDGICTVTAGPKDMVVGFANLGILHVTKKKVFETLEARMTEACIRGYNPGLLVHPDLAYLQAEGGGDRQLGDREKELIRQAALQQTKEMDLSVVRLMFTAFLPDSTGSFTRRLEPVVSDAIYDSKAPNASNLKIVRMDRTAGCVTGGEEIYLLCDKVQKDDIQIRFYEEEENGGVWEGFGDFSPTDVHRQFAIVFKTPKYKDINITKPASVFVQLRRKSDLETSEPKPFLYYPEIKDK

Row | Sequence | binding signal [1] | binding signal (GST-Hu-p50)
1 | CCGATTAACATCAGGGAAACTTATGATGTTAATCGGGTCTTGATTCGCTTGACGCTGCTG | 6.07 z-score | –
2 | CCGATTAACATCACATTATCCCCTGATGTTAATCGGGTCTTGATTCGCTTGACGCTGCTG | 6.4 z-score | 3.94 z-score
3 | CCGATTAACATCAGGGAAATTAATGATGTTAATCGGGTCTTGATTCGCTTGACGCTGCTG | 6.52 z-score | –
4 | CCGATTAACATCAGGGGGTAGGATGATGTTAATCGGGTCTTGATTCGCTTGACGCTGCTG | 3.54 z-score | 2.97 z-score
5 | CCGATTAACATCAGGGGAAGGACTGATGTTAATCGGGTCTTGATTCGCTTGACGCTGCTG | 5.04 z-score | 3.89 z-score
6 | CCGATTAACATCAGGGGTAGGTTTGATGTTAATCGGGTCTTGATTCGCTTGACGCTGCTG | 1.33 z-score | 1.07 z-score
7 | CCGATTAACATCATGGTACTTGTTGATGTTAATCGGGTCTTGATTCGCTTGACGCTGCTG | 1.85 z-score | –
8 | CCGATTAACATCATGGGAAAAAATGATGTTAATCGGGTCTTGATTCGCTTGACGCTGCTG | 5.03 z-score | 3.83 z-score
9 | CCGATTAACATCAGGGGCTACCCTGATGTTAATCGGGTCTTGATTCGCTTGACGCTGCTG | 2.1 z-score | 3.35 z-score
10 | CCGATTAACATCAGGGGGATGTATGATGTTAATCGGGTCTTGATTCGCTTGACGCTGCTG | 5.85 z-score | 4.84 z-score
11 | CCGATTAACATCACGAGTTTCCCTGATGTTAATCGGGTCTTGATTCGCTTGACGCTGCTG | 5.41 z-score | 2.39 z-score
12 | CCGATTAACATCAGGGTTTTTTATGATGTTAATCGGGTCTTGATTCGCTTGACGCTGCTG | 4.61 z-score | 4.89 z-score
13 | CCGATTAACATCAATCTACCCCCTGATGTTAATCGGGTCTTGATTCGCTTGACGCTGCTG | 4.13 z-score | 4.39 z-score
14 | CCGATTAACATCAGAATACCCCCTGATGTTAATCGGGTCTTGATTCGCTTGACGCTGCTG | 6.16 z-score | –
15 | CCGATTAACATCACCGGAATTCCTGATGTTAATCGGGTCTTGATTCGCTTGACGCTGCTG | 1.56 z-score | 2.71 z-score
16 | CCGATTAACATCAAGGTAATTCCTGATGTTAATCGGGTCTTGATTCGCTTGACGCTGCTG | 3.37 z-score | 2.4 z-score
17 | CCGATTAACATCACCTTCCCCCCTGATGTTAATCGGGTCTTGATTCGCTTGACGCTGCTG | 5.23 z-score | 4.59 z-score
18 | CCGATTAACATCAGGAATGTCCCTGATGTTAATCGGGTCTTGATTCGCTTGACGCTGCTG | 3.65 z-score | 3.77 z-score
19 | CCGATTAACATCACATTGTCCCCTGATGTTAATCGGGTCTTGATTCGCTTGACGCTGCTG | 5.06 z-score | 3.52 z-score
20 | CCGATTAACATCACCGAATTTCCTGATGTTAATCGGGTCTTGATTCGCTTGACGCTGCTG | 1.32 z-score | 2.56 z-score
21 | CCGATTAACATCAGAGATCCCCCTGATGTTAATCGGGTCTTGATTCGCTTGACGCTGCTG | 6.44 z-score | –
22 | CCGATTAACATCAGGCTATCCCCTGATGTTAATCGGGTCTTGATTCGCTTGACGCTGCTG | 3.73 z-score | 3.43 z-score
23 | CCGATTAACATCAGAATTCCCACTGATGTTAATCGGGTCTTGATTCGCTTGACGCTGCTG | 3.68 z-score | 3.3 z-score
24 | CCGATTAACATCATGTTGGGAAATGATGTTAATCGGGTCTTGATTCGCTTGACGCTGCTG | 2.11 z-score | 1.47 z-score
25 | CCGATTAACATCAGAAAATCCCATGATGTTAATCGGGTCTTGATTCGCTTGACGCTGCTG | 3.29 z-score | 3.86 z-score
26 | CCGATTAACATCAGGGTAATTTATGATGTTAATCGGGTCTTGATTCGCTTGACGCTGCTG | 6 z-score | –
27 | CCGATTAACATCAAAATTCCACCTGATGTTAATCGGGTCTTGATTCGCTTGACGCTGCTG | 3.38 z-score | 3.61 z-score
28 | CCGATTAACATCAAAAATCCCTATGATGTTAATCGGGTCTTGATTCGCTTGACGCTGCTG | 4.2 z-score | 4.72 z-score
29 | CCGATTAACATCAGGCGAGTCCCTGATGTTAATCGGGTCTTGATTCGCTTGACGCTGCTG | 2.72 z-score | 2.61 z-score
30 | CCGATTAACATCAGGGGTTTACCTGATGTTAATCGGGTCTTGATTCGCTTGACGCTGCTG | 4.43 z-score | 4.94 z-score
